Most compounds without a hit are left out; they make up all but 4% or so of the library.
tim23-1 inh – growth inhibitors of tim23-1 mutant yeast, primary screen, luminescence, uHTS. S. cerevisiae tim23-1 growth, BacTiter-Glo luminescence, 24 h. inhibition, % at 20 µM. actives 1.3% (n = 330,000). AID 463212, 2010;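 active = growth inhibition of the mutant yeast at or above 50%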;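 also: temperature-sensitive mutant grown at 25 °C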
TIM10 inh – growth inhibitors of isogenic TIM10 control yeast, primary screen, counter-screen for tim10-1 yeast inhibitor project, luminescence, uHTS | S. cerevisiae TIM10 strain growth, BacTiter-Glo luminescence, 24 h | inhibition, % at 10 µM | actives 1.4% (n = 330,000) | AID 463195, 2010;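 active = inhibition of 40% or more at the single tested concentration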;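 also: wild-type TIM10 isogenic control strain grown at permissive 25 °C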
tim10-1 inh – growth inhibitors of tim10-1 mutant yeast, primary screen, luminescence, uHTS; S. cerevisiae tim10-1 ts strain growth, BacTiter-Glo, 24 h; inhibition, % at 20 µM; actives 2.2% (n = 330,000);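 active = inhibition of at least 40%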;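 also: mutant grown at 25 °C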
NLRP3 yeast inh – NALP3 inflammasome inhibitors in reconstituted yeast, primary screen, luminescence, uHTS | inhibition, % at 10 µM | AID 2825, 2010 | actives 0.39% (n = 330,000) | Yeast reconstituted NLRP3/ASC/caspase-1, beta-gal luminescence, 24 h;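 active = inhibition of 50% or more; inactive = inhibition below 50%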
NALP1 inh – NALP1 inflammasome inhibitors in reconstituted yeast, colorimetric, S. cerevisiae, triplicate retest; S. cerevisiae NALP1/ASC/caspase-1 growth, X-gal OD620, 72 h; inhibition, % at 10 µM; actives 0.61% (n = 280,000); AID 2071, 2009; in the data active = inhibition mostly above about 24%, no sharp cut-off; inactive = mostly below about 32%
tim10-1 confirm – growth inhibitors of tim10-1 mutant yeast, confirmation, single concentration, luminescence, S. cerevisiae. shares compounds with tim10-1 inh. S. cerevisiae tim10-1 ts strain growth, BacTiter-Glo, 24 h. inhibition, % at 20 µM. actives 56% (n = 7,400). AID 463213, 2010;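 active = inhibition of yeast growth at or above a set limit in either of two repeat tests at 20 µM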;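 also: tim10-1 mutant grown at permissive 25 °C to find synthetic lethal compounds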
Of the large screens only hits and unclear results are named; the others gave an inactive call (follow-up assays come after a bar, where shown).

CCc1ccc(CN2CCCC(CNS(=O)(=O)c3ccc(OC)cc3)C2)cc1 (stereo not given)	none
OCC(O)[C@@H](O[C@H]1O[C@H](CO)[C@@H](O)[C@H](O)[C@H]1O)[C@H](O)[C@@H](O)CO (stereo not given in full)	none (no result: NALP1 inh)
N#CC1(NC(=O)COc2cccnc2[N+](=O)[O-])CCCCC1	none (no result: NALP1 inh)
CC(=O)c1ccc(NC(=O)/C(=C\c2cccs2)NC(=O)c2ccco2)cc1	none
C#CCOCCOCCOCCNc1nc(N2CCN(C(=O)CCCCCCCCCCNC(=O)[C@H](CCCCN)n3cc(CCO)nn3)CC2)nc(N2CCN(C(=O)CCCCCCCCCCNC(=O)[C@H](CCCN=C(N)N)n3cc(C[C@@H](C)CC)nn3)CC2)n1	tim10-1 inh 42 (no result: NALP1 inh) | tim10-1 confirm inactive
N#Cc1ccc(C(=O)Nn2cnnc2)cc1	none
O=C(c1cc2ccccn2n1)N1CCCC1	none (no result: tim23-1 inh, TIM10 inh, tim10-1 inh, NLRP3 yeast inh)
Cn1cc(CC(=O)NCc2ccc(F)cc2)c2ccccc21	none
CCOc1ccc(NC(=O)CN(C)C(=O)/C=C/c2ccco2)cc1OCC	none (no result: NALP1 inh)
CNCc1ccccc1Sc1cccc2ccccc12	tim10-1 inh 41 | tim10-1 confirm inactive
O=C1C(Cl)=C(Nc2cccc(O)c2)C(=O)N1Cc1ccccc1	tim10-1 inh 42 | tim10-1 confirm 31
O=C(/C=C/C=C/c1ccccc1)CC1(O)C(=O)N(CCc2ccccc2)c2ccccc21 (stereo not given)	tim10-1 inh 45 | tim10-1 confirm 52
Cc1cc2c(sc3c(C)ccc(C)c32)c(C)n1	tim10-1 inh 48.5 | tim10-1 confirm inactive
O=C(CCN1C(=O)/C(=C/c2ccccc2)SC1=S)N1CCCCCC1	tim10-1 inh 44 | tim10-1 confirm 36
CC(C)(/C=N/NC(=O)CSCc1ccccc1Cl)CCC#N	none
C/C(CCc1ccc2c(c1)OCO2)=N\NC(=O)c1ccccc1Br	none
CCc1nc(C)cn1S(=O)(=O)c1ccc([N+](=O)[O-])cc1	none
Cc1n[nH]c(=S)n1/N=C/c1cccc(OCc2ccccc2)c1	tim10-1 inh 41 | tim10-1 confirm inactive
CN(C)CCN(C(=O)/C=C/c1cccs1)c1nc2ccc(F)cc2s1	tim10-1 inh 44.4, NALP1 inh 53.9 | tim10-1 confirm 35.4
O=C(Nc1ccccc1C(=O)Nc1ccccc1C(=O)O)c1ccccc1	tim10-1 inh 47 | tim10-1 confirm inactive
Oc1ccc(-c2cn3c(n2)SCC3)cc1	none
COc1ccc(S(=O)(=O)N2CC(=O)Nc3ccccc32)cc1	none
S=C(NCC1CCCCC1)Nc1cccnc1	tim10-1 inh 53 | tim10-1 confirm 43
CCCOc1ccc(NC(=O)CC2C(=O)N(CC)C(=S)N2Cc2cccs2)cc1 (stereo not given)	tim10-1 inh 50 | tim10-1 confirm 35
O=C(Nc1cccc(C(F)(F)F)c1)N1CCC(c2nc(-c3ccc(F)cc3)no2)CC1	tim10-1 inh 42 | tim10-1 confirm 39
COc1cc(Br)ccc1C1CC(=O)C(C)C(c2ccc(Br)cc2OC)N1 (stereo not given)	tim10-1 inh 53 | tim10-1 confirm inactive
COc1ccc2oc(=O)c(-c3csc(Nc4cccc(O)c4)n3)cc2c1	tim10-1 inh 45 | tim10-1 confirm 37
CCc1cccc(CC)c1NC(=O)COC(=O)c1ccccc1-c1nc2ccccc2s1	tim10-1 inh 44 (no result: NALP1 inh) | tim10-1 confirm inactive
COc1ccc(C)cc1NC(=O)c1cc(S(=O)(=O)N2CCC3(CC2)OCCO3)ccc1F	tim10-1 inh 46 | tim10-1 confirm inactive
O=C(Oc1ccc(Cl)c2cccnc12)C12CC3CC(CC(C3)C1)C2	none
CN1CCN(S(=O)(=O)c2ccc(Sc3nnnn3-c3ccccc3)c([N+](=O)[O-])c2)CC1	none
COc1ccc(CN(C)S(=O)(=O)c2nnc(NC(=O)c3cccc(F)c3)s2)cc1	none
CCC(C)NS(=O)(=O)c1ccc(NC(=O)c2ccc([N+](=O)[O-])cc2Cl)cc1 (stereo not given)	tim10-1 inh 46 | tim10-1 confirm 31
O=C(CSc1ccccc1C(=O)NCc1ccccc1)NC12CC3CC(CC(C3)C1)C2	tim10-1 inh 40 | tim10-1 confirm 32
CCN(CC)CCN1C(=O)C2C(C(=O)Nc3cc(C)cc(C)c3)C3C=CC2(O3)C1C(=O)NC1CCCCC1 (stereo not given)	none
COc1ccc(NC(=O)C2CCN(S(=O)(=O)c3cccc4nonc34)CC2)cc1	none
O=S(=O)(NCCSc1ccc(Cl)cc1)c1ccc2c(c1)OCCO2	tim10-1 inh 56 | tim10-1 confirm 49
CC(=O)Nc1ccc(NC(=O)CC2(CC(=O)N3CCOCC3)CCCC2)cc1	none (no result: NALP1 inh)
CC(C)[C@H](NS(=O)(=O)c1ccccc1)C(=O)OCC(=O)N1N=C(c2ccc(Cl)cc2)CC1c1ccco1 (stereo not given in full)	tim10-1 inh 40.9 | tim10-1 confirm inactive
Cc1onc(-c2ccccc2)c1C(=O)N1CCN(c2ccccc2F)CC1	none
COc1ccc(CC(=O)NC(=S)Nc2cccc(CO)c2)cc1	none (no result: NALP1 inh)
Cc1ccc(CNC(=O)c2ccc(Cn3nc(C)c(Cl)c3C)o2)cc1	tim10-1 inh 55 | tim10-1 confirm 54
Cn1c(-c2ccccc2O)cc2ccccc21	tim10-1 inh 48 | tim10-1 confirm 29
N#CC1=C(SCC(N)=O)NC2=C(C(=O)c3ccccc32)C1c1ccc(Cl)cc1 (stereo not given)	tim10-1 inh 44 | tim10-1 confirm inactive
CN(CC(=O)Nc1ccc(Cl)c(C(F)(F)F)c1)C(=O)CCN1C(=O)C2CC=CCC2C1=O (stereo not given)	none (no result: NALP1 inh)
Cc1ccc(OC(=O)C2CSC3(C)CCC(=O)N23)c(Br)c1 (stereo not given)	tim10-1 inh 49 (no result: NALP1 inh) | tim10-1 confirm inactive
CCCCOC(=O)Nc1cccc(C(=O)OCC)c1	tim10-1 inh 46.0 | tim10-1 confirm inactive
COc1ccccc1-c1nn2c(-c3ccc(C(C)(C)C)cc3)nnc2s1	none (no result: tim23-1 inh, TIM10 inh, tim10-1 inh, NLRP3 yeast inh)
N/C(=N\OC(=O)c1cccc(F)c1)c1ccccn1	none
CCn1c(C)cc(/C=C2\NC(=O)N(Cc3ccc(Cl)cc3)C2=O)c1C	none
Cc1ccc(C(=O)Nc2ccc3nc(C)sc3c2)s1	none
CCN1CCN(C(=O)CN2C(=O)c3ccccc3S2(=O)=O)CC1	none (no result: NALP1 inh)
Cc1nn(Cc2ccc([N+](=O)[O-])cc2)c(=O)n1-c1ccccc1Cl	none
CCN(CC)CCNC(=O)C(=O)NCC1OCCN1C(=O)c1ccc2c(c1)OCO2 (stereo not given)	none
CCOc1cc(N2CCOCC2)c(OCC)cc1NC(=O)COC(=O)CCOc1ccc(C)cc1	tim10-1 inh 41 (no result: NALP1 inh) | tim10-1 confirm 29
CCOc1ccc(CCNC(=O)CN2C(=O)NC3(CCCCC3)C2=O)cc1OCC	none (no result: NALP1 inh)
Cc1cccc(C(=O)NNC(=O)c2cccc(C)c2)c1	none
C=CCNC1=C(Cl)C(=O)N(Cc2ccccc2)C1=O	none

Bioassay records deposited in PubChem by Sanford-Burnham Center for Chemical Genomics.
